# Assay results published in paper PMC10163288.
# Only a sample is shown. No count for the full screen is at hand. Unmarked numbers belong to inactive results.
# B1: il2ra_site2_3nfp_normal_mot_HHH_b1_05627_af2_000000038_0001_43_56_H_._HHH_b1_05526_af2_0001_0000100005_0000001_0 (protein)
# chain: SSSSDKAEEYVRAAMEAARYALEDGNPEVARRSLELARQLAESLGNEELREEVEELLQELSSSSS
# B2: il2ra_site2_2erj_sap_21_mot_HHH_b1_00069_af2_000000103_0001_1_18_H_._HHH_b1_05528_af2_0001_0000500009_0000001_0_0001_af2pred_0001_af2pred (protein)
# chain: SSSSDEIRRLYELAEELDKLLLEGDEEKVEELLEELEQLARETNTPSAEKVVRAIEKSLESSSSS
# B3: il2ra_site1_2b5i_sap_8_mot_HHH_b2_04131_000000150_0001_1_16_H_._HHH_b2_06569_af2_0001_0000100002_0000001_0_0001_af2pred_dldesign_0_af2pred (protein)
# chain: SSSSSSAEEFVNEAIEKAKELKAAGRPDEARRLLKLALKRARKANDADLVARVEALLAELSSSSS
# B4: il2ra_site1_1z92_normal_mot_6c2800a769814540b5b47941e710ff28_0001_af2_000000005_0001_35_49_H_._6228ca5b8b091676f337a4c0a06dbe92_0001_0003_0000300038_0000001_0 (protein)
# chain: DEFLIEQLLRKIEAGNEESAERIIERLLKNAGIPPEEVERIVEELLKLLKDGDPEEARKLLREAP
# B5: il2ra_site2_2erj_sap_28_mot_3b06bd03f1c6bceadc68eab912867b79_0001_000000296_0001_36_50_H_._HHH_b2_07644_af2_0001_0000200004_0000001_0_0001 (protein)
# chain: SSSSSDELKRAYELANALMHLVARNDREEFERISEEFEEIVEKLDSRTAREILESLERLISSSSS
# B6: il2ra_site2_2erj_sap_26_mot_6c2800a769814540b5b47941e710ff28_0001_000000197_0001_35_49_H_._HHH_b2_05475_0001_0000200011_0000001_0_0001_af2pred_0001_af2pred (protein)
# chain: DDEEYIEMWVELAAKRLGVPSVEVETRNGTLHVTVNGTDEAARRVLLAAELAAKAAGLPFETTEE
# B7: il2ra_site1_3nfp_sap_15_mot_HHH_b1_05868_af2_000000129_0001_1_19_H_._HHH_b1_04163_af2_0001_0000300017_0000001_0_0001_af2pred_0001_af2pred (protein)
# chain: SSSSSWREKAMEAILRAAELANDEELREELEKLLEKLREEGDPRALREAVKLLKEAAKRLSSSSS
# B8: il2ra_site2_3nfp_sap_32_mot_HHH_b1_00050_000000292_0001_22_38_H_._HHH_b2_06764_0001_0000600039_0000001_0_0001 (protein)
# chain: SSSSDESEEYFEAAFELVRLALEAGDPEAARRLLEMLELVAESQNDPELQRLVEELEEELSSSSS
# B9: il2ra_site1_3nfp_sap_18_mot_ems_3hM_2054_af2_000000130_0001_3_20_H_._HHH_b2_07863_0001_0000600021_0000001_0_0001 (protein)
# chain: SRILERFVKIARKRGNPEFARVVEILLEVLEQDPRLKRAIDKILFELVSGKLPPEEAEELAKELK
# B10: il2ra_site2_3nfp_normal_mot_HHH_b2_05513_000000198_0001_20_37_H_._52c50354b804bec8c3157ba16786ada3_0001_0001_0001000025_0000001_0_af2pred_0001_1_af2pred_swapped (protein)
# chain: DDLEERLRRSAELAGDPHDAVVFFIAFLEYELGDPEEAIELALEVAEELGDPELERIIRELRKLP
# B11: il2ra_site2_3nfp_normal_mot_HHH_b1_00239_000000199_0001_23_39_H_._HHH_b2_02904_0001_0000200025_0000001_0 (protein)
# chain: SSSSNEEILREAAELLLELLEERGDEEELRELEELLEELKRHGDPELQLELYAVLARIYSSSSSS
# B12: il2ra_site1_2b5i_normal_mot_3116615af0ee64d731c1c85d8523bf51_0001_000000216_0001_15_32_H_._HHH_b1_07838_af2_0001_0000100001_0000001_0_af2pred_dldesign_0_af2pred (protein)
# chain: SSSSSALEKEVEETLAKADELKAAGKRREALEALEKIHKKLSAADAEDLQEKVEKKAKELSSSSS
# B13: il2ra_site1_3nfp_normal_mot_eb5a5eebac1e5153f932cc6c3f4b2787_0001_af2_000000065_0001_18_33_H_._HHH_b2_04044_0002_0000100009_0000001_0 (protein)
# chain: SSSSSDEEIRERVEELLEEAKHIPDYREASRLVEEAYRLAAELGDPELSELIYRVMREIVSSSSS
# B14: il2ra_site1_3nfp_sap_21_mot_HHH_b2_02066_af2_000000034_0001_1_16_H_._c2845cfc7c062bbeb7cd94dd36b2ebbf_0001_af2_0001_0000100001_0000001_0_0001_af2pred_0001_af2pr … (protein)
# chain: SSSEEELQELFKLALELHKKLTNPEARQVVIHAMALVARATRTKDPELERRAREAIEEAEELDSS
# B15: il2ra_site2_2erj_normal_mot_HHH_b2_06726_000000006_0001_1_16_H_._HHH_b1_04199_0001_0000300043_0000001_1_af2pred_0001_af2pred (protein)
# chain: SSSSSSEYREEIEELIEEARRVDEEEAVALLAEAAFLAVRNKDEEIFREVAELSLELYRRSSSSS
# B16: il2ra_site2_3nfp_sap_23_mot_347257a5708f0dc4a322ca97a98db719_0001_1_af2_000000210_0001_36_49_H_._796cb09f51c241c629a2416424e53d75_0001_0001_0000100001_0000001_0 … (protein)
# chain: SSSSDKEEERVEELLEELKRLIEEGDEEKARRAFAEAAHLIFELNDSELFARLAELALELWSSSS
# B17: il2ra_site1_3nfp_sap_17_mot_HHH_b1_01159_af2_000000107_0001_1_20_H_._HHH_b1_00510_0001_0000100012_0000001_0_0001 (protein)
# chain: DEEEIRREIEELLEEDPQEAMQFAMKLAHEAMRNNDPELLRVVLEALLKVTGDPSVKKLLEVARR
# B18: il2ra_site1_1z92_normal_mot_HHH_b1_03515_000000289_0001_1_19_H_._HHH_b2_04566_af2_0001_0000100001_0000001_0 (protein)
# chain: SSSDEEQARRSLERLVEDAVKLAGLSEEQKEKLEELVEELIERGVDFLEAIKLIDELARELSSSS
# B19: il2ra_site1_2b5i_sap_13_mot_HHH_b2_07160_000000135_0001_1_14_H_._HHH_b1_04051_0001_0000500030_0000001_1_0001_af2pred_dldesign_0_af2pred (protein)
# chain: SSSSSLGRRRRELLERADKAFKAEDYELLKELLKEVKELVEKTKRKSDKAILKLIEEALEESSSS
# B20: il2ra_site2_2erj_sap_21_mot_6ec3e94b46d95805cdcdc10c0c108f03_0001_af2_000000040_0001_36_50_H_._HHH_b2_04396_0001_0000200006_0000001_0_0001 (protein)
# chain: SSSSSEWEEAARLSVLLLEAARKNDEELLEELRREAEELIKEIKNPAARRYLEFALRDVERSSSS
# B21: il2ra_site1_1z92_sap_19_mot_HHH_b2_03511_af2_000000113_0001_41_54_H_._HHH_b2_01993_af2_0001_0000400041_0000001_0_0001 (protein)
# chain: DEAEEVIERAIEAVERGDPEEVRRLLEKLIEHTGDPALRFLLEVLERKLEAGNYKAARAILEKSR
# B22: il2ra_site2_3nfp_normal_mot_HHH_b2_04451_000000238_0001_21_37_H_._HHH_b1_08573_0001_0000400020_0000001_0 (protein)
# chain: SSSDEEERIEELIELVEELIKEGDRTEALQVLLEASELAAKLGDEELARILLELFLLLQEKSSSS
# Molecular target: il2ra, P01589
# Test: yeast display titration
# il2ra, P01589, sequence (P01589 whole entry): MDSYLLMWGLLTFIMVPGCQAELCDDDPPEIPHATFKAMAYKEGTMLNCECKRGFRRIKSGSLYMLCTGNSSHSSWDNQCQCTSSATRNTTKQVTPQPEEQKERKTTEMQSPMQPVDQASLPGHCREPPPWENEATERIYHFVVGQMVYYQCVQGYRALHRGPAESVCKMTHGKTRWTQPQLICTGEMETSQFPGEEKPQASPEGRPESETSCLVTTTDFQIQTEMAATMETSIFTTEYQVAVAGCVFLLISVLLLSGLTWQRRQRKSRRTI
row,Binder,apparent Kd
1,B1,no binding seen
2,B2,no binding seen
3,B3,no binding seen
4,B4,no binding seen
5,B5,no binding seen
6,B6,no binding seen
7,B7,no binding seen
8,B8,no binding seen
9,B9,no binding seen
10,B10,no binding seen
11,B11,no binding seen
12,B12,no binding seen
13,B13,no binding seen
14,B14,no binding seen
15,B15,no binding seen
16,B16,no binding seen
17,B17,no binding seen
18,B18,no binding seen
19,B19,> 487 nM
20,B20,no binding seen
21,B21,no binding seen
22,B22,no binding seen
